# Reference: ChEMBL document CHEMBL3988442, “University of Dundee, Small-Polar-MMV Screening Library” (2021)
# The whole screen tested about 69,000 compounds, of which about 1,000 (1.4%) showed an effect of 50% or more. This is one part of a sample in which strong results are shown more often than they occur.
# System: Leishmania donovani
# Experiment: Leishmania intramacrophage assay
# Type: functional, organism-based
# Set-up: scale not given: in the data most compounds retested in dose-response had high values
structure (smiles),measurement,setting,value
COc1ncccc1CN1CC[C@]2(C[C@@H](OCc3ccccn3)CO2)C1.O=C(O)C(F)(F)F.O=C(O)C(F)(F)F.O=C(O)C(F)(F)F,Percent Effect,"30.3 µM, […]",-3.573%
Nc1nnnn1NCc1cccc(Cl)c1Cl,Percent Effect,"30.3 µM, […]",4.224%
O=C(CCc1ccsc1)N1CCCC(n2cncn2)C1 (centres undefined),Percent Effect,30 µM,18.97%
Cc1nccn1C1CCCN(C(=O)c2cccc(OCC(N)=O)c2)C1 (centres undefined),Percent Effect,30 µM,14.8%
COc1nccnc1N1CCC2(CC1)[C@H](O)C[C@@H]2OCCN(C)C,Percent Effect,"30.3 µM, […]",13.35%
O=C(Nc1cccc(F)c1)NC1CCN(Cc2ccncc2)CC1,Percent Effect,"30.3 µM, […]",20.9%
Cl.NC1CCc2nc(-c3ccncc3)nc(Nc3cccc(F)c3)c2C1 (centres undefined),Percent Effect,"30.3 µM, […]",64.39%
c1csc(CCNc2nc(-c3ccncc3)nc3c2CCNCC3)c1,Percent Effect,"30.3 µM, […]",9.747%
c1cc(-c2nc3c(c(NCCn4ccnn4)n2)CCNCC3)ccn1,Percent Effect,"30.3 µM, […]",24.72%
Cc1sc2c(C3CCNCC3)nc(Nc3cccc(F)c3)n2c1C.Cl,Percent Effect,"30.3 µM, […]",-10.63%
CNC(=O)c1cccc(CN2CCC(N(C)Cc3noc(C)n3)C2)c1 (centres undefined),Percent Effect,"30.3 µM, […]",-22.53%
CNc1cc(C2CCCN(S(=O)(=O)c3cn[nH]c3)C2)ccn1 (centres undefined),Percent Effect,"30.3 µM, […]",9.494%
CCN1CCN(C2CCN(Cc3c(C)noc3C)CC2)C1=O,Percent Effect,"30 µM, 30.03 µM",32.64%
Cc1nc(CN2CCCC2c2ccsc2)nc2ccccc12 (centres undefined),Percent Effect,"30 µM, 30.03 µM",47.19%
CN(C)c1nc(N)nc(CN2CCCC2c2ccsc2)n1 (centres undefined),Percent Effect,"30.3 µM, […]",83.34%
Cc1cccc(C2CCCN2Cc2nc(N)nc(N(C)C)n2)c1C (centres undefined),Percent Effect,"30.3 µM, […]",37.96%
CCCc1noc(CN2CCCC2c2ccsc2)n1 (centres undefined),Percent Effect,"30 µM, 30.03 µM",16.77%
CN(C)c1nc(N)nc(CN2CCCC2c2cccs2)n1 (centres undefined),Percent Effect,"30.3 µM, […]",87.57%
CN(C)c1nc(N)nc(CN2CCCC(c3ccccc3)CC2)n1 (centres undefined),Percent Effect,"30.3 µM, […]",6.795%
OC1(CNCCc2csc(-c3cccnc3)n2)CCNC1 (centres undefined),Percent Effect,"30.3 µM, […]",17.55%
CN1CCn2c(-c3cccc(F)c3)cnc2C12CCN(CC1CC1)CC2.O=C(O)C(F)(F)F.O=C(O)C(F)(F)F.O=C(O)C(F)(F)F,Percent Effect,"30.3 µM, […]",7.679%
Cc1nc(CCNc2ccc(-c3nc(C)c(C)c(=O)[nH]3)cn2)cs1,Percent Effect,"30.3 µM, […]",-24.43%
CCc1cc(=O)[nH]c(-c2ccc(NCCc3ccc(O)cc3)nc2)n1,Percent Effect,"30.3 µM, […]",10.3%
Cc1nc(-c2ccc(NCCc3ccc(O)cc3)nc2)[nH]c(=O)c1C,Percent Effect,"30.3 µM, […]",67.3%
CCOCC1c2c(cnn2CC2CC2)CCN1C(=O)c1ccncn1.O=C(O)C(F)(F)F (centres undefined),Percent Effect,"30.3 µM, […]",-17.31%
Cc1c(C(=O)NS(=O)(=O)c2ccc(F)cc2)cnn1CC(C)C,Percent Effect,"30.3 µM, […]",-23.8%
Cn1ncc2c(N3CCC3)nc(-c3ccncc3)nc21,Percent Effect,"30.3 µM, […]",7.019%
CC(C)N1CCCN(c2nc(-c3cccnc3)nc3c2cnn3C)CC1,Percent Effect,"30.3 µM, […]",93.98%
Cn1ncc2c(N3CCS(=O)(=O)CC3)nc(-c3cccnc3)nc21,Percent Effect,"30.3 µM, […]",31.77%
COc1ccccc1-c1csc(NC(=O)N2CCN(C)CC2C)n1 (centres undefined),Percent Effect,"30.3 µM, […]",9.878%
CCc1ccccc1CN1CC[C@@]2(O)CCN(S(=O)(=O)N(C)C)C[C@H]2C1,Percent Effect,"30.3 µM, […]",-14.75%
CCN(C)S(=O)(=O)NCC1CCCN(Cc2ccccc2F)C1 (centres undefined),Percent Effect,"30.3 µM, […]",-11.05%
O=C(c1ccc(O)c(Cl)c1)N1CCN(c2nccs2)CC1,Percent Effect,"30.3 µM, […]",64.57%
O=C(c1cc(Cl)cc(Cl)c1)N1CCN(c2nccs2)CC1,Percent Effect,"30 µM, 30.03 µM",30.43%
Nc1ncc(C(=O)N2CCN(c3nccs3)CC2)cc1Cl,Percent Effect,"30.3 µM, […]",-4.984%
CC(C(N)=O)N(C)Cc1ccccc1C(F)(F)F (centres undefined),Percent Effect,"30.3 µM, […]",-40.32%
CN(Cc1ccccc1C(F)(F)F)C(C(N)=O)c1ccccc1 (centres undefined),Percent Effect,"30.3 µM, […]",68.32%
CN(Cc1ccccc1F)C(C(N)=O)c1ccccc1 (centres undefined),Percent Effect,"30.3 µM, […]",11.08%
Fc1ccccc1Sc1ccccc1CNC1=NCCN1.I,Percent Effect,"30.3 µM, […]",29.36%
I.c1ccc(Sc2ccc3c(c2)OCO3)c(CNC2=NCCN2)c1,Percent Effect,"30.3 µM, […]",21.74%
Fc1ccc(Sc2ccccc2CNC2=NCCN2)cc1.I,Percent Effect,"30.3 µM, […]",50.51%
Cc1nnc([C@@H]2C[C@H]3CN(C(=O)c4sccc4C)C[C@H]3O2)[nH]1,Percent Effect,"30.3 µM, […]",16.44%
CN(Cc1cccnc1)[C@@H]1CN(C(=O)CC2CC2)[C@@H]2CCCO[C@H]12.O=C(O)C(F)(F)F.O=C(O)C(F)(F)F,Percent Effect,"30.3 µM, […]",-10.3%
CN(Cc1cccnc1)[C@@H]1CN(C(=O)c2ccno2)[C@@H]2CCCO[C@H]12.O=C(O)C(F)(F)F.O=C(O)C(F)(F)F,Percent Effect,"30.3 µM, […]",75.56%
CN(Cc1cccnc1)[C@@H]1CN(C(=O)c2ccoc2)[C@@H]2CCCO[C@H]12.O=C(O)C(F)(F)F.O=C(O)C(F)(F)F,Percent Effect,"30.3 µM, […]",-5.312%
Cn1ccnc1-c1noc(NCc2ccc(Cl)cc2)n1,Percent Effect,"30.3 µM, […]",-1.294%
Cc1cc(C)nc(NC(=O)NCCCSc2nncn2C)n1,Percent Effect,"30.3 µM, […]",12.59%
O=C(O)c1c(Cl)ncn1-c1ccccc1,Percent Effect,"30.3 µM, […]",42.23%
Cc1ccccc1-n1cnc(Cl)c1C(=O)O,Percent Effect,"30.3 µM, […]",51.36%
O=C(O)c1c(Cl)ncn1-c1cccc2ccccc12,Percent Effect,"30.3 µM, […]",32.69%
CN(C)C1CCC2(CCN(Cc3nccn3C)CC2)c2ccccc21.O=C(O)C(F)(F)F.O=C(O)C(F)(F)F (centres undefined),Percent Effect,"30.3 µM, […]",15.24%
c1cncc(CN2CCC(NCCc3ccc4c(c3)OCO4)CC2)c1,Percent Effect,"30.3 µM, […]",21.95%
COc1cccc(-c2cc(C(=O)NCCCC(F)(F)F)[nH]n2)c1,Percent Effect,"30.3 µM, […]",24.25%
COc1cccc(-c2cc(C(=O)NCCCn3cnnc3)[nH]n2)c1,Percent Effect,"30.3 µM, […]",50.06%
COc1cccc(-c2cc(C(=O)NCCCn3nc(C)cc3C)[nH]n2)c1,Percent Effect,"30.3 µM, […]",35.19%
Cc1cc(C)c2c(c1)C(CC(=O)O)C(=O)N2 (centres undefined),Percent Effect,"30.3 µM, […]",12.49%
Cc1ccc2nc(C)c(C)c(C(=O)NCCCn3ccnn3)c2c1,Percent Effect,"30.3 µM, […]",16%
CC(C)(C)c1n[nH]c(C2CN(Cc3nnc(C4CC4)o3)CCO2)n1 (centres undefined),Percent Effect,30 µM,6.806%
Cc1cc(C(=O)N2C[C@@H](CN(C)CCN(C)C)[C@@H](CO)C2)nc(C)n1,Percent Effect,"30.3 µM, […]",0.2814%
COc1ccc2cc(C(=O)N3CCCCC3CC(N)=O)[nH]c2c1 (centres undefined),Percent Effect,"30 µM, 30.03 µM",4.026%
NC(=O)CN1CCC(NC(=O)Nc2nccs2)CC1,Percent Effect,"30 µM, 30.03 µM",-0.9986%
CC(CNCc1ccncc1)Oc1ccccn1.Cl (centres undefined),Percent Effect,"30 µM, 30.03 µM",6.303%
Cc1c(C)n(CC(O)CN2CCCCCC2)c2c(Cl)cccc12 (centres undefined),Percent Effect,"30.3 µM, […]",-13.19%
Cc1c(C)n(CC(O)CN2CCN(CCO)CC2)c2c(Cl)cccc12.Cl (centres undefined),Percent Effect,"30.3 µM, […]",50.22%
Cc1c(C)n(CC(O)CN2CCOCC2)c2c(Cl)cccc12.Cl (centres undefined),Percent Effect,"30.3 µM, […]",-3.857%
O=C(C1CCOCC1)N1CC[C@H](O)[C@@H]1Cc1cccnc1,Percent Effect,"30.3 µM, […]",25.33%
Cc1noc(C)c1CN(C)c1ncnc2onc(C)c12,Percent Effect,"30.3 µM, […]",-10.33%
O=C(c1cscn1)N1C[C@H](OCc2cccnc2)[C@H]2COC[C@H]21,Percent Effect,"30.3 µM, […]",-0.3632%
COc1cccc(C(C(=O)O)N2CCC(Cn3cccn3)CC2)c1OC (centres undefined),Percent Effect,"30.3 µM, […]",3.274%
CNc1nc(CNC(=O)Nc2cccc(Cl)c2OC)cs1,Percent Effect,30 µM,28.86%
COc1c(Cl)cccc1NCc1csc(NC(C)=O)n1,Percent Effect,"30.3 µM, […]",71.24%
COc1c(Cl)cccc1NCc1csc(C)n1,Percent Effect,"30.3 µM, […]",-4.371%
CCc1ccc(C(=O)N2CCCC2c2c(C)nn(C)c2OC)o1 (centres undefined),Percent Effect,"30.3 µM, […]",16.94%
O=C(c1ccccn1)N1C[C@@H]2CC[C@H](C1)N(C(=O)Cc1cccs1)C2,Percent Effect,"30.3 µM, […]",-16.24%
COc1ccccc1-c1ccnc2nc(N3CCCCC3)[nH]c(=O)c12,Percent Effect,"30.3 µM, […]",64.29%
COc1ccc(-c2ccnc3nc(N4CCCCC4)[nH]c(=O)c23)cc1,Percent Effect,"30.3 µM, […]",8.173%
COc1ccc(-c2ccnc3nc(N4CCCC4)[nH]c(=O)c23)cc1OC,Percent Effect,"30.3 µM, […]",26.43%
CCCN1CCCC1Cn1nc(C)cc1C (centres undefined),Percent Effect,30 µM,21.44%
O=S(=O)(c1ccccc1Br)N1CCC2(CC1)OCCS2,Percent Effect,"30.3 µM, […]",-12.48%
OCCN1CCN(CC(O)c2ccc(OC(F)(F)F)cc2)CC1 (centres undefined),Percent Effect,"30.3 µM, […]",19.69%
CCCN1CCN(CC(O)c2ccc(OC(F)(F)F)cc2)CC1 (centres undefined),Percent Effect,"30.3 µM, […]",27.81%
COCCN1CCN(CC(O)c2ccc(OC(F)(F)F)cc2)CC1 (centres undefined),Percent Effect,"30.3 µM, […]",52.28%
Cc1nc(CCN(C)C(=O)CN2CCCCCC2)no1,Percent Effect,"30.3 µM, […]",28.54%
CC(C)(C)NC(=O)NC(=O)CNc1c(F)cccc1N1CCCC1,Percent Effect,"30.3 µM, […]",14.38%
CCCn1nc2c(cc1=O)CN(c1ncnc3ccsc13)CC2,Percent Effect,"30.3 µM, […]",56.14%
Cn1nc2c(cc1=O)CN(c1ncnc3ccsc13)CC2,Percent Effect,"30.3 µM, […]",15.92%
CCn1nc2c(cc1=O)CN(c1ncnc3ccsc13)CC2,Percent Effect,"30.3 µM, […]",42.12%
Cc1nc([C@@H]2C[C@@H]3CCN(C(=O)c4ccnnc4)C[C@H]3O2)sc1C,Percent Effect,"30 µM, 30.03 µM",6.612%
CCN1C[C@H]2CCN(C(=O)NC3CCCC3)CC[C@H]2S1(=O)=O,Percent Effect,"30 µM, 30.03 µM",-4.578%
CNC(=O)C1Cn2ccnc2C2(CCN(Cc3cccc(C)n3)CC2)O1.O=C(O)C(F)(F)F (centres undefined),Percent Effect,"30 µM, 30.03 µM",-9.841%
NCC1CCCN(c2nc(-c3ccccc3)nc3c2CCNCC3)C1 (centres undefined),Percent Effect,"30.3 µM, […]",17.41%
N#CC1CCCN(c2nc(-c3ccccc3)nc3c2CCNCC3)C1 (centres undefined),Percent Effect,"30 µM, 30.03 µM",83.36%
NCC1CN(c2nc(-c3ccccc3)nc3c2CCNCC3)CCO1 (centres undefined),Percent Effect,"30 µM, 30.03 µM",6.18%
CCOCCCNC(=O)c1cc(Br)c2c(c1)OCCO2,Percent Effect,"30.3 µM, […]",32.12%
CCC(C)(C)NC(=O)Cn1nc(C)nc1-c1ccccc1,Percent Effect,"30.3 µM, […]",-5.337%
CC1(C)CNC(=O)c2nc(CCN3CCC(O)CC3)[nH]c2C1,Percent Effect,"30.3 µM, […]",-12%
O=C1[C@@H]2CN(Cc3cc4ccccc4o3)C[C@]2(C(=O)O)CN1CC1CC1,Percent Effect,"30.3 µM, […]",10.9%
CSCC[C@H](NC(C)=O)c1nc(CCc2ccccc2)n[nH]1,Percent Effect,"30.3 µM, […]",10.23%
NC(=O)c1ccccc1NC(=O)CCN1CCN(CCO)CC1,Percent Effect,"30.3 µM, […]",10.76%
